Records with an inconclusive call do not appear. The source made the active and inactive calls. Unless noted, the call rests on the fitted dose curve; in most records, active means well fitted curve in the direction sought with a large enough effect; inconclusive means small, poorly fitted or top-dose-only effect, or another doubt; inactive means no such curve, though single readings can be large; an effect the other way counts as inactive or inconclusive.
Assays:
[1] = qHTS Assay for Identifying Gametocytocidal Compounds (AID 743244);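 further: on the % scale 0 is the no-effect control and ±100 the full control effect; actives lower the fluorescent signal which means gametocytes are killed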; conditions: P. falciparum 3D7 stage III-V gametocytes, alamarBlue, 72 h; max response: stronger effect = lower value
Procedure, shortened: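 P. falciparum 3D7 stage III–V gametocytes (20,000 cells/well) were exposed to compounds for 72 h at 37 °C, 5% CO2. AlamarBlue was then added for 24 h; decreased resorufin fluorescence (Ex 525/Em 598 nm) indicated loss of viability.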

KB-3-1 = test: Cytotoxic Profiling of Annotated Libraries Using Quantitative High-Throughput Screening (AID 1296008); conditions: Five cell lines viability, CellTiter-Glo ATP luminescence, 48-72 h; max response: stronger effect = lower value; further: on the % scale 0 is the no-effect control and ±100 the full control effect; nearly all actives have a fitted effect of over 60% in size
Procedure, shortened: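 Compounds were pin-transferred onto cells and incubated 48 or 72 hr at 37 degree Celsius, 95% humidity. CellTiter-Glo was added, plates sat 10 min at room temperature, then ATP-coupled luminescence was imaged as the viability read-out.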

[2] = Drug repurposing screens with cells derived from glioblastoma tumor samples (AID 1345199); conditions: GBM patient neurospheres viability, ATP luminescence, 48 h; Potency: tumour line A; series mostly up to 45.9 µM; further: on the % scale 0 is the no-effect control and ±100 the full control effect; nearly all actives have a fitted effect of over 40% in size
Procedure, shortened: (§1)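 Primary testing used CD133+ neurospheres from four GBM patients, seven concentrations, 48 h exposure and ATP-based viability; confirmation added three slower-growing patient lines.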

astro = test: as above; conditions: viability, ATP luminescence, 48 h; series mostly up to 45.9 µM
Procedure, shortened: as §1

[3] = P-glycoprotein substrates identified in KB-8-5-11 adenocarcinoma cell line, qHTS therapeutic library screen (AID 1346987); further: nearly all actives have a fitted effect of over 65% in size; further: potency means the concentration at half of the fitted maximal effect
Procedure, shortened: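 Luminescence from CellTiter-Glo, read 5 min after addition, quantified survival of KB-8-5-11 (P-gp-overexpressing) cells exposed to compounds for 72 h. AC50 was derived from concentration-response curves.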

[4] = molecular target: Cytochrome P450 3A4 (Homo sapiens) (UniProt P08684); test: Cytochrome P450 family 3 subfamily A member 4 (CYP3A4) small molecule antagonists: luciferase qHTS assay (AID 1645841; active means well fitted curve in the direction sought with a large enough effect in the repeat runs; an effect the other way counts as inactive or inconclusive; further: nearly all actives have a fitted effect of over 45% in size)
Sequence of Cytochrome P450 3A4 (Homo sapiens) (P08684 whole entry, looked up): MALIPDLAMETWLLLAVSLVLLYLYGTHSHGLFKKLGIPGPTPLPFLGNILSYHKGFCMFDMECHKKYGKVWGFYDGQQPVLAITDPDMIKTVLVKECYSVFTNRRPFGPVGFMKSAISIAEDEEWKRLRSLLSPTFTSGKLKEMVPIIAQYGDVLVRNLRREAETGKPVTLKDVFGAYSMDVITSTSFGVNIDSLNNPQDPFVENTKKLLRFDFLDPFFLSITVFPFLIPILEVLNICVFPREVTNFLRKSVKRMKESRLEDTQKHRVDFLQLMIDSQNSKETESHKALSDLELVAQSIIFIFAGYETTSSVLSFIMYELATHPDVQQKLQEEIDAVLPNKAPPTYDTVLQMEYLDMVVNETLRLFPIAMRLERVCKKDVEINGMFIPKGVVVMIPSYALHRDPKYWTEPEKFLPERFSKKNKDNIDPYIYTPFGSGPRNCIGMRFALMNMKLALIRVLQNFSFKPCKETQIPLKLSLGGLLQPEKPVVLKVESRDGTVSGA
Procedure, shortened: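 P450-Glo CYP3A4 enzyme with proluciferin substrate was preincubated with DMSO-dissolved compounds for 10 min at room temperature. NADPH regeneration solution started a 1 h reaction. Detection reagent stopped it, and luminescence was read after 20 min.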

[5] = molecular target: Cytochrome P450 2C9 (Homo sapiens) (UniProt P11712); test: Cytochrome P450 family 2 subfamily C member 9 (CYP2C9) small molecule antagonists: luciferase biochemical (cell-free) qHTS assay (AID 1645842; active means well fitted curve in the direction sought with a large enough effect in the repeat runs; an effect the other way counts as inactive or inconclusive; further: on the % scale 0 is the no-effect control and ±100 the full control effect; nearly all actives have a fitted effect of over 55% in size)
Sequence of Cytochrome P450 2C9 (Homo sapiens) (P11712 whole entry, looked up): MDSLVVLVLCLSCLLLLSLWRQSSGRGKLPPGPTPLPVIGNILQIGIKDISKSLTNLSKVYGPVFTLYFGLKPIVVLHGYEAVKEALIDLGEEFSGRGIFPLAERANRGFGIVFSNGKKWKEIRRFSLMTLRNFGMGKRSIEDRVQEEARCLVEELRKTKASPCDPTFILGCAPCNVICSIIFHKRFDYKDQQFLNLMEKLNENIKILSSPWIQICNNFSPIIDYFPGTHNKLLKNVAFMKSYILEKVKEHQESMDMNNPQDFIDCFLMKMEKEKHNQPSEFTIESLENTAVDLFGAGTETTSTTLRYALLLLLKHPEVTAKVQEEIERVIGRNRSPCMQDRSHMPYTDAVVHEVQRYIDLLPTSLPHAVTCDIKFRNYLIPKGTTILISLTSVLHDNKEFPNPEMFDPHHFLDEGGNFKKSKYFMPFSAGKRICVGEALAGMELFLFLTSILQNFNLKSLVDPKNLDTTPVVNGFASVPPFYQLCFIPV
Procedure, shortened: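 P450-Glo CYP2C9 system: proluciferin substrate with enzyme in mix containing 0.4% BSA, 10 min at room temperature, then NADPH regeneration solution added and incubated 1 h at 37C. Detection reagent stopped reaction; luminescence read after 20 min as RLU.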

Furin (Homo sapiens) = Furin (Homo sapiens) (UniProt P09958); test: Furin counterscreen qHTS for Zika virus inhibitors (AID 1347149);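 further: purified recombinant full-length human furin enzyme at 5 nM; fluorescence gain from furin cutting a BOC-RVRR-AMC peptide substrate over 15 min; top concentration of the series differs between compounds; plate controls were no-inhibitor control for no effect and no-enzyme control for full effect; nearly all actives have a fitted effect of over 70% in size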
Sequence of Furin (Homo sapiens) (P09958 whole entry, looked up): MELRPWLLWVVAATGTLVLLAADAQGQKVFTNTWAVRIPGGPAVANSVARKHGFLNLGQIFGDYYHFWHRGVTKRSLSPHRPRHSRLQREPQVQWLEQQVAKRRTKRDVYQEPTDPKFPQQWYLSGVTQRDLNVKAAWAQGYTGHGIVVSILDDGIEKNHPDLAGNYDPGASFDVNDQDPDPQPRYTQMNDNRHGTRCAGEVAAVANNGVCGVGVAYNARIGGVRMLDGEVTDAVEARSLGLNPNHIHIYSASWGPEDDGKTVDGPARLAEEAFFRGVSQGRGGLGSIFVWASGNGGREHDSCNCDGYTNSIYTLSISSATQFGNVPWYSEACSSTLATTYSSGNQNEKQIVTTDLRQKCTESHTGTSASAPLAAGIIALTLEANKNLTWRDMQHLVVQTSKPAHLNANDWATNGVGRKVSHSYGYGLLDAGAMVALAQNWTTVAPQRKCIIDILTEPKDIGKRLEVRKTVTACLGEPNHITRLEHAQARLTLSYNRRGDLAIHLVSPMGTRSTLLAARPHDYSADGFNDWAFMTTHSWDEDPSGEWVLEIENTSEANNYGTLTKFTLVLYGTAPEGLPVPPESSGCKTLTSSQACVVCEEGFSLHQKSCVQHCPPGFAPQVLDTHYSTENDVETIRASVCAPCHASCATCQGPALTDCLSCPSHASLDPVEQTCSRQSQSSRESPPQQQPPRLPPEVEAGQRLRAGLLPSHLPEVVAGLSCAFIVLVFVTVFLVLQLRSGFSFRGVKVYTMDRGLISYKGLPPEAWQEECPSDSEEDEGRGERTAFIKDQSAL
Procedure, shortened: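 Counterscreen measures cleavage of 2 microM BOC-RVRR-AMC, below its ~15 microM Km, by 5 nM full-length human furin at pH 7.0 after a 15-min compound preincubation. Inhibition derives from the 15-min fluorescence increase at 37C.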

[6] = system: Zika virus NS2B-NS3 protease (linked construct); test: Confirmatory screen NINDS AMC qHTS for Zika virus inhibitors (AID 1347152);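 further: AMC fluorescence gain from cleaved Bz-Nle-KRR-AMC substrate over 15 min; top concentration of the series differs between compounds; 0% = no-inhibitor control and -100% = no-enzyme control; nearly all actives have a fitted effect of over 70% in size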
Procedure, shortened: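 Purified NS2B-NS3 protease with NS2B hydrophilic domain linked to NS3 protease domain by flexible linker, 1 nM final in 10 mM Tris-HCl pH 8.0, 0.01% Tween 20. Compounds preincubated 15 min, room temperature; Bz-Nle-KRR-AMC 10 microM (Km 18.3 µM); 15-min fluorescence change, 4-parameter Hill fit.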

[7] = system: Zika virus NS2B-NS3 protease (unlinked complex); test: Confirmatory screen GU AMC qHTS for Zika virus inhibitors (AID 1347153);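 further: percent inhibition with 0% = no inhibitor control and 100% = no enzyme control; nearly all actives have a fitted effect of over 70% in size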
Procedure, shortened: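 Noncovalent NS2B hydrophilic domain/NS3 protease complex (25 nM) in 10 mM Tris-HCl pH 8.0, 0.01% Tween 20 was preincubated 15 min at room temperature with compounds. Then 10 µM AMC substrate (Km 18.3 µM) was added; fluorescence was read over 15 min and fitted to a 4-parameter Hill equation.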

[8] = Confirmatory screen NINDS Rhodamine qHTS for Zika virus inhibitors (AID 1347161);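 further: purified Zika NS2B-NS3 protease with linked NS2B cofactor domain and Rhodamine110 peptide substrate; plate controls were no-inhibitor control for no effect and no-enzyme control for full effect; nearly all actives have a fitted effect of over 60% in size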
Procedure, shortened: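 Purified linked NS2B-NS3 protease (NS2B hydrophilic domain joined to NS3 protease by flexible linker), 25 nM in 10 mM Tris-HCl pH 8.0, 0.01% Tween 20. Compounds titrated, 15 min preincubation at room temperature; 1.5 microM Rhodamine110 substrate, FITC fluorescence change over 15 min.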

[9] = Vero cells viability qHTS for Zika virus inhibitors (AID 1347167); further: on the % scale 0 is the no-effect control and ±100 the full control effect
Procedure, shortened: (§2)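 To flag cytotoxic protease inhibitors, viability is measured by ATP-dependent luminescence (CellTiter Glo) after cells attached overnight receive compound for 24 to 48 hours in DMEM with 4% FBS.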

[10] = HepG2 cells viability qHTS for Zika virus inhibitors (AID 1347168); further: on the % scale 0 is the no-effect control and ±100 the full control effect
Procedure, shortened: as §2

C[C@]12CCC(=O)C[C@@H]1CC[C@@H]1[C@@H]2CC[C@@]2(C)[C@H]1CC[C@]2(C)O
inactive: max response [1] -5.63% | max response (KB-3-1) -6.75% | Potency [2] | Potency (astro)

CCCCNC(C)(C)[P+](=O)O
inactive: max response [1] -17.6% | Potency [3] | outcome [4] | Potency [5] | max response (KB-3-1) 5.36% | Potency [2] | Potency (astro)

C[C@@H]1[C@@H]2Cc3ccc(O)cc3[C@@]1(C)CCN2CCc1ccccc1
inactive: Potency (Furin (Homo sapiens)) | Potency [6] | Potency [7] | Potency [8] | Potency [9] | Potency [10] | max response (KB-3-1) -19% | Potency (astro)
active: Potency [3] 12.6 µM

From PubChem BioAssay (NCATS)
